Source: PubChem BioAssay AID1851 (National Center for Advancing Translational Sciences (NCATS), 2009)
About 2,600 (16%) of roughly 16,000 compounds were called active. Inconclusive results (about 20%) are left out. The call rests on the fitted dose curve; in most records, active means well fitted curve in the direction sought with a large enough effect; inconclusive means small, poorly fitted or top-dose-only effect, or effect the other way; inactive means no such curve, though single readings can be large or run the other way. Only a sample is shown.

Molecular target: Cytochrome P450 2D6 (Homo sapiens) (UniProt P10635)
Sequence (P10635 whole entry, looked up): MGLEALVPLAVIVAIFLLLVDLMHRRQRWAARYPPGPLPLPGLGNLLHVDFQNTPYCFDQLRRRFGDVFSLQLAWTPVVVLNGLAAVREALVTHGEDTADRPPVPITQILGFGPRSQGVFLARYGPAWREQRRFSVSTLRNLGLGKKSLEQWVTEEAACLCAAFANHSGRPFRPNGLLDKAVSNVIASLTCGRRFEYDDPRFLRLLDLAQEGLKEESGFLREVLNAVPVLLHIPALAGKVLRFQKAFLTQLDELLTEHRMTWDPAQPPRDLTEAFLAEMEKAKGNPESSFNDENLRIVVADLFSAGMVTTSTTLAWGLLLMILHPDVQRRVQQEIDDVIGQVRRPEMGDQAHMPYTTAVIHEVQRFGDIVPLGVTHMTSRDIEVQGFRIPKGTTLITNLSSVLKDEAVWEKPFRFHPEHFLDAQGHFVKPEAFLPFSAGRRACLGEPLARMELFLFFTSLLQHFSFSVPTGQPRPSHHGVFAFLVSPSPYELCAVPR
Test: Cytochrome panel assay with activity outcomes
Conditions: recombinant CYP, pro-luciferin dealkylation, luminescence, p450-cyp2d6; series mostly up to 57.1 µM; activity, negative = inhibition: at the top concentration
On the % scale 0 is the no-effect control and ±100 the full control effect.

activity, negative = inhibition, inactive:
CCN(CC)S(=O)(=O)N1CCC(C(=O)NCc2ccc(C)cc2)CC1 -6.16%, O=c1cnc2cnc(Oc3ccccc3)nc2n1CCc1ccccc1 -4.72%, N[C@@H](Cn1cc(F)c(=O)[nH]c1=O)C(=O)O 9.04%, O=S(=O)(c1ccc(Br)cc1)N1CCN(S(=O)(=O)c2ccc(Br)cc2)CC1 -1.87% [at 11.4 µM], COc1ccccc1CNc1cc(-c2cccc(C#N)c2)ncn1 -3.17%, Cn1cc(-c2nc3cnc(N4CCOCC4)nc3n(CCC#N)c2=O)c2ccccc21 6.34%, O=C1NC(=O)C(c2ccccc2[N+](=O)[O-])=C1Nc1ccc(O)c(Cl)c1 2.19%, Cn1c(N)nc2c(nc(OCc3ccccc3)n2[C@@H]2O[C@H](CO)[C@@H](O)[C@@H]2O)c1=O 9.24% [at 11.4 µM], Cc1cc(Oc2ccccc2)nc(-c2ccccc2)n1 -9.47%, O=C(CCn1c(=O)[nH]c2ccsc2c1=O)Nc1ccc(F)c(F)c1 15.9%, COc1ncc2nc(-c3cc(F)cc(F)c3)c(=O)n(-c3ccccc3)c2n1 4.41%, O=c1cc(-c2ccccc2)[nH]n1-c1ccc([N+](=O)[O-])cc1 0.207%, CN(C)CCCNc1c(C(=O)O)cnc2c1cnn2C 6.96%, CC1(C)CCCN(C(=O)N2c3ccccc3Sc3ccccc32)C1 3.85%, COC(=O)[C@H](C)[C@@H]1C[C@@]1(C)[C@@H](NC(=O)OCc1ccccc1)c1ccccc1 -2.56%, CC(C)Oc1ccc2c(=O)c3cc(C(=O)O)ccc3oc2c1 0.758%, O=C1/C(=C/c2cccnc2)SC(=S)N1Cc1ccco1 -20.9% [at 11.4 µM], Cc1ccc(NC(=O)/C(=C\c2ccc([N+](=O)[O-])cc2)NC(=O)c2ccccc2)cc1 -28.6%, O=C(Oc1c(Br)cc(C(=S)N2CCOCC2)cc1Br)c1ccc(Cl)cc1 -11.2%, O=C(O)[C@@H]1CS[C@@]2(CCCN(Cc3ccccc3)C2)N1 -2.15% [at 11.4 µM], CCc1nc(SCC(=O)NCCc2ccccc2)c2oc3ccccc3c2n1 -12.7%, CO[C@H]1C[C@@H](O[C@@H]2[C@H](C)[C@H](O[C@@H]3O[C@@H](C)C[C@@H](N(C)C)[C@@H]3O)[C@H](C)C[C@]3(CO3)C(=O)[C@H](C)[C@H](O)[C@H](C)[C@H](C)OC(=O)[C@@H]2C)O[C@@H](C)[C@H]1O 8.23% [at 25.6 µM], CNC(=S)N1N=C(c2ccc(OC)cc2)CC1c1ccc(N(C)C)cc1 (stereo unspecified) -18.3%, CCOC(=O)c1nn(-c2ccccc2)c(-c2ccccc2)c1C(=O)c1ccccc1 -17.8%, CO[C@@H]1COC(=O)[C@H]2CCCN2C(=O)C/C=C\[C@@H](C)[C@H](OC)COC(=O)[C@H]2CCCN2C(=O)C/C=C\[C@H]1C 9.95% [at 11.4 µM], CCOC(=O)c1c(C)nc2sc3c(=O)n(-c4ccc(C(C)=O)cc4)nnc3c2c1-c1ccc(Cl)cc1 0.783%, N#C[C@H](Cc1ccc(O)cc1)c1ccc(O)cc1 -1.28%, COc1ccc(CNC(=O)C(c2ccc(C)cc2)N(Cc2cccs2)C(=O)c2ccc3c(c2)OCCO3)cc1 (stereo unspecified) -10.3%, O=c1[nH][nH]c(C(F)(F)F)c1C=Nc1cccc(Cl)c1 -0.732%, CCCCn1c(SC(C)C(N)=O)nc2cc(C(=O)OC)ccc2c1=O (stereo unspecified) 28.8%, O=C(O)CCc1ccc(-c2ccc(Cl)cc2)n1CCC(=O)O 14.3%, O=C(CNC(=O)c1ccco1)OC(C(=O)c1ccccc1)c1ccccc1 (stereo unspecified) -7.29%, Cc1ccc(-n2c(-c3cc(C)n(C)n3)n[nH]c2=S)cc1 -8.75%, Cc1cccc(NC(=O)CSc2nnnn2C)n1 -12.5%, COc1ccc(-n2c(=O)[nH]cc(C(=O)Nc3ccc4c(c3)OCCO4)c2=O)cc1 3.8%, Cc1ccc(N(Cc2ccccc2)Cc2ccccc2)cc1 0.619% [at 11.4 µM], O=C(O)c1cc(=O)[nH]c(SCc2ccccc2)n1 4.29% [at 11.4 µM], Cc1ccccc1Oc1ncnc2oc(-c3ccccc3)cc12 -13.1%, N=C(N)N1CCc2ccccc2C1 -1.24% [at 25.6 µM], COc1ccc(-n2c(=O)c(-c3cc(F)cc(F)c3)nc3cncnc32)cc1 4.13%, CC(=O)Nc1ccc(S(=O)(=O)NC(CC(=O)NCCCN2CCOCC2)C(C)C)cc1 (stereo unspecified) -17.2%, O=C(Nc1ncn[nH]1)c1ccc([N+](=O)[O-])cc1[N+](=O)[O-] -18.7%, O=C(COC(=O)c1cccnc1Cl)c1ccccc1 -6.36%, COC(=O)[C@H](C)NC(=O)[C@@H](C)CO -0.424% [at 11.4 µM], CCCCNC(=O)NS(=O)(=O)c1ccc(C)cc1 -0.907% [at 25.6 µM], O=S1(=O)OC(c2ccc(O)cc2)(c2ccc(O)cc2)c2ccccc21 12.2% [at 11.4 µM], CCc1nnc(SCc2ccc(OC(C)C)cc2)n1N -55.5%, COc1ccc(NC(=O)c2ccc(C(=O)c3cc(OC)ccc3OC)cc2)cc1 -5.54%, Cc1cccc2sc(NC(=O)C3c4ccccc4Oc4ccccc43)nc12 -27%, N#Cc1c(NC(=O)CCN2C(=O)c3ccccc3C2=O)oc(-c2ccccc2)c1-c1ccccc1 -12.5%, CCn1cc(C(=O)N/N=C(/C)c2ccc(F)cc2)c(=O)c2cc(F)c(N3CCCC3)cc21 -16.1%, C[C@H](NC[C@H](O)CP(=O)(O)CC1CCCCC1)c1ccc(Cl)c(Cl)c1 0.922%, Cc1cnc(C(=O)OCC(=O)NC(C)C)cn1 -1.58%, COc1ccc(CSC2=C(C#N)C(=O)NC3(CCCCC3)S2)cc1 -3.33% [at 11.4 µM], O=P(O)(O)CCP(=O)(c1ccccc1)c1ccccc1 14.9%, Cc1ccc(C(=O)COC(=O)CNC(=O)C(c2ccccc2)c2ccccc2)cc1[N+](=O)[O-] -8.5%, C[C@@H](C(=O)O)c1ccc(C[C@@H]2CCCC2=O)cc1 17.2%, Clc1ccccc1C(Nc1ncccn1)Nc1ncccn1 1.87% [at 11.4 µM], Cc1noc(C)c1COc1cccc(C(=O)OCC(=O)N2CC(=O)Nc3ccccc32)c1 0.688%, CC(/C=C1\N=C(SCc2ccccc2Cl)SC1=O)=C\c1ccccc1 15.6%, C#CCCCO/N=C1/[C@H]2O[C@@H]2[C@@H](O)[C@H]2[C@H]1CCn1c(=O)n([C@@H](CC)c3ccccc3)c(=O)n12 -15.4% [at 11.4 µM], O=C(COC(=O)c1cccc(S(=O)(=O)N2CCN(c3ccccc3)CC2)c1)NCc1ccco1 -24.8%, CN(C)/C(CN1CCOCC1)=C1\N=C(c2ccccc2)OC1=O 5.8%, CCCC(CCC)C(=O)NNc1cc(=O)c2c(=O)n(C)c(=O)n(C)c2[nH]1 -14.7%, O=C(c1sc2ccccc2c1Cl)N1CCN(c2ccc(F)cc2)CC1 -28%, CC(C)CO/N=C1/[C@H]2O[C@@H]2[C@@H](O)[C@H]2[C@H]1CCn1c(=O)n(C)c(=O)n12 1.5% [at 11.4 µM], CN1CCCN(C)C1c1cc([N+](=O)[O-])ccc1O -9.66% [at 11.4 µM], COCCn1c(=O)c(-c2cc(F)cc(F)c2)nc2cnc(OC)nc21 2.08%, Cc1c(Cl)cccc1NC(=O)C[C@H]1Sc2ccccc2NC1=O -12% [at 11.4 µM], O=C(Nc1cccc2ccccc12)/C(=C/c1ccc([N+](=O)[O-])cc1)NC(=O)c1ccccc1 -6.79%, Cc1cc(-c2n[nH]c(=S)o2)c(C)n1-c1ccccc1 -6.27%, CCCCOC(=O)Nc1ccccc1C(=O)OC -3.17%, O=C(O)c1ccccc1C(=O)Nc1cc2c(cc1Br)-c1ccccc1C2=O 16.7% [at 11.4 µM], O=S(=O)(N/N=C/c1ccc2c(c1)OCCO2)c1ccc(Cl)cc1 -9.99%, O=C(O)CCC(=O)N1CCOc2ccc(Cl)cc21 7.6%, COC(Cc1nnc(SC)n1-c1ccccc1)OC 10.6%, CCN(CC)CCCN(Cc1cc2ccc(C)c(C)c2[nH]c1=O)C(=O)NC1CCCCC1 -20.3%, COC(=O)N1CCC[C@@]2(CCN(C(=O)Nc3cccc(C#N)c3)C2)C1 0.837%, CO[C@H]1COC(=O)[C@@H](C)COC(=O)[C@@H](Cc2ccccc2)NC(=O)C/C=C\[C@H]1C 0.386% [at 11.4 µM], c1c[nH]c(CN2CCN(Cc3ncc[nH]3)CC2)n1 -3.74% [at 11.4 µM], Cc1ccc(-c2c(C)sc(NC(=O)C3C4CCC(O4)C3C(=O)O)c2C(=O)OC(C)C)cc1 (stereo unspecified) -5.58%

AC50, inactive:
COc1ccc(C(C(=O)NC2CCCC2)N(C(=O)c2snc(-c3ccc(F)cc3)c2N)c2ccccc2)cc1 (stereo unspecified), COc1ccccc1N1CCN(c2nc3c(C)cccn3c(=O)c2C=O)CC1

AC50, active:
Cc1c(Cl)cccc1NC(=O)CN1CCC(C(O)(c2ccccc2)c2ccccc2)CC1 0.224 µM, O=[N+]([O-])c1ccc(-c2cnc(SCc3ccccc3Cl)[nH]2)cc1 12.6 µM, CCOC(=O)c1sc(NC(=O)CSc2n[nH]c(-c3ccc(Cl)cc3Cl)n2)c(C#N)c1C 28.2 µM, CC[N+](C)(CC)CCC[n+]1c(-c2ccccc2)c2cc(N)ccc2c2ccc(N)cc21 6.31 µM, Cn1c(-c2ccccc2)cnc1N 11.2 µM, Fc1ccccc1OCCCCCCN1CCCC1 14.1 µM, CN1CCC(=C2c3ccccc3C=Cc3ccccc32)CC1 2.51 µM, C=CCC(C)(NCc1ccccc1)c1ccco1 (stereo unspecified) 3.98 µM, CN(C)c1ccc(-c2nccc(NCc3ccccc3)n2)cc1 3.16 µM, O/N=C/c1cc(Cl)ccc1OCc1cccc2ccccc12 15.8 µM, COCCCCC(=NOCCN)c1ccc(C(F)(F)F)cc1 3.98 µM, N=C(N)SCc1cccc2c(=O)cc(-c3ccccc3)oc12 2.51 µM, C[C@@H](C(=O)Nc1ccc2ccccc2c1)[C@H]1C[C@]1(C)[C@H](NP(=O)(c1ccccc1)c1ccccc1)c1ccccc1 0.794 µM, Cc1ccc2c(c1)N(CCC(=O)NCc1ccc3c(c1)OCO3)C(=O)CO2 14.1 µM, CNC(=O)/C=C1\NC(C)(C)Cc2c1ccc1ccccc21 14.1 µM, Cc1ccn2cc(CSc3ccccc3N)nc2c1 1.26 µM, COc1cccc(-c2cncnc2NCc2ccc(OC)cc2OC)c1 7.94 µM, Cc1cccc(CNc2ncncc2-c2ccccc2C)c1 3.98 µM, Cc1c(Cl)cccc1NC(=O)c1ccc(-n2ccnc2)nc1 0.0316 µM, C(=N\N1CCN(C2c3ccccc3-c3ccccc32)CC1)/c1cccnc1 0.631 µM, COC(=O)[C@@H]1C[C@H]1[C@@H](NC(=O)c1cc(C)nn1C)c1ccccc1 12.6 µM, CN(C)c1ccc(-c2cc(N(C)Cc3ccco3)ncn2)cc1 7.94 µM, CC(=O)Nc1ccc(NC(=O)CSc2nnc(-c3ccccc3)n2Cc2ccc3c(c2)OCO3)cc1 12.6 µM
